A selection: hits, their analogues and other compounds. The true share with any hit is near 4%.
BoNT F protease: BoNT F light chain protease inhibition. Multiplex microsphere protease cleavage assay, flow cytometry. inhibition, % at 10 µM. actives 0.22% (n = 360,000); in the data active means inhibition above about 35%, passing the limit was not always enough; inconclusive means no clear call, values can overlap the other calls; further: plate controls were buffer without enzyme for full effect and enzyme alone for no effect
Autofluor counter: flagged as autofluorescent in microsphere protease counterscreen; compound autofluorescence counterscreen, microsphere flow cytometry; hits give high values; fluorescence intensity (concentration not given with the values); actives 3.1% (n = 360,000); in the data active means fluorescence intensity above about 16000; inconclusive means no clear call, values can overlap the other calls
VHR inh abs: DUSP3 (human) phosphatase inhibition; P51452; recombinant VHR phosphatase, pNPP absorbance; inhibition, % at 13.3 µM; actives 0.52% (n = 290,000); AID 1654; in the data active means inhibition above about 50%
Target sequence (P51452 whole entry, looked up): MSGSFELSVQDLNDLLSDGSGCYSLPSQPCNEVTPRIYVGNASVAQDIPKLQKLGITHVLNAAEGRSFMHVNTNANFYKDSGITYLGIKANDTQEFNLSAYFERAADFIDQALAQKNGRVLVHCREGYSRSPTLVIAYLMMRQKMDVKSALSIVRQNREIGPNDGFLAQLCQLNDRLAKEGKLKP
MazEF act: increases E. coli MazEF RNase cleavage of RNA. actives 0.32% (n = 350,000). FAM/BHQ RNA-DNA oligo cleavage fluorescence, 5 h. activation, % at 20 µM; in the data active means activation above about 50%
Target sequence (P0AE70 whole entry, looked up): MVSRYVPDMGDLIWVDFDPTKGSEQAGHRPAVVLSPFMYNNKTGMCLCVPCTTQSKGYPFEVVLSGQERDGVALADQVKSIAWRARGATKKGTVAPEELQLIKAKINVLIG
BoNT A protease: inhibitors of Botulinum neurotoxin A light chain protease; multiplex microsphere protease substrate cleavage, flow cytometry; inhibition, % at 10 µM; actives 0.17% (n = 360,000); AID 588499; further: plate controls were buffer without enzyme for full effect and enzyme alone for no effect
Anthrax LF prot: blocks Bacillus anthracis lethal factor protease; multiplex microsphere protease cleavage assay, LF; inhibition, % at 10 µM; actives 0.12% (n = 360,000); AID 588501; further: plate controls were buffer without enzyme for full effect and enzyme alone for no effect
Active calls of the source: *; ? = inconclusive; nt = no result given. Unless noted, no stated cut-off is given here; in the data, active means inhibition above about 30%; inconclusive means no clear call, values can overlap the other calls; inactive means below that.

SMILES | BoNT F protease | Autofluor counter | VHR inh abs | MazEF act | BoNT A protease | Anthrax LF prot
O=C(CC(CC(=O)c1ccccc1)c1ccccc1)c1ccccc1 | -18 | 3836 | 19 | 2 | 1 | 16
Cc1nc(-c2cccnc2)sc1C(=O)Nc1ccc(C(F)(F)F)cc1 | -3 | 22745* | 11 | 3 | ? | 0
CCOc1ccc(S(=O)(=O)NCCC2=CCCCC2)c2ccccc12 | -4 | 24639* | -8 | -6 | ? | -2
Cc1c(NC(=O)CC(=O)Nc2c(C)n(C)n(-c3ccccc3)c2=O)c(=O)n(-c2ccccc2)n1C | 0 | 7785 | 10 | 0 | 1 | 1
NC1=NC(=O)/C(=C/c2cccs2)S1 | -2 | 23925* | 10 | 7 | -1 | -1
COC(=O)c1cn(-c2ccc(F)cc2)c(=O)c2ccccc12 | 7 | 4520 | 14 | 1 | 2 | 3
CCn1c(=O)cc(SCC(=O)NCCCN2CCC(C)CC2)c2ccccc21 | -1 | 2605 | 16 | 14 | 0 | 1
COc1ccc(NC(=O)CNc2cccc(C#N)c2)cc1Cl | ? | 4100 | 40 | 10 | 1 | 1
CN1OC[C@@H]2CN(Cc3ccccc3)[C@H](c3ccc(N4CCCCC4)cc3)C[C@@H]21 | -6 | 12789 | nt | nt | -7 | -22
Cc1ccc(Nc2nc(Oc3ccc(=O)[nH]n3)nc(N(C)C)n2)cc1 | -13 | 4829 | 18 | 4 | 0 | -5
O=C(N/N=C/c1c[nH]c2ccc(Br)cc12)c1ccccn1 | -4 | 4424 | 2 | 8 | 0 | -3
O=C1c2ccccc2C(=Nc2ccccc2)C1c1cccc(Br)c1 (stereo not drawn) | -2 | 21729* | 22 | -11 | 1 | -10
CC(=O)N1CCN(C2=NC(=O)C(=C3CCCCC3)S2)CC1 | -2 | 2410 | 31 | -2 | 0 | -3
Cc1nc(NC(=S)NC(=O)c2cccs2)sc1C(=O)N(C)C | -1 | 22794* | 23 | -5 | -2 | 0
COc1ccccc1C(=O)Nc1ccc(S(=O)(=O)N2CCCC2)cc1 | -2 | 16385* | -8 | -11 | ? | -4
O=C(NC1CCCCC1)C1c2ccccc2OCC(=O)N1CCCN1CCOCC1 (stereo not drawn) | -2 | 5204 | nt | nt | 0 | 2
O=C(NNC(=S)Nc1ccccc1)C1CC1 | -4 | 5187 | 3 | 7 | 0 | -2
C[C@H](CO)N1C[C@H](C)[C@@H](CN(C)S(=O)(=O)c2cccs2)OCc2cn(nn2)CCCC1=O | -2 | 3460 | nt | 13 | 0 | -6
CCOC(=O)CC1=NN(c2ccccc2)C(=O)C1 | -4 | 2572 | 21 | 2 | 0 | 0
CCn1c(SCc2nc3ccccc3[nH]2)nnc1-c1cccnc1 | -5 | 24875* | 12 | -4 | ? | -4
Cc1oc(C(=O)O)cc1COc1ccc2c3c(c(=O)oc2c1C)CCC3 | -5 | 16185* | -4 | -7 | 0 | 0
COc1ccccc1N1CCN(C2CCCN(C(=O)CCC(C)=O)C2)CC1 (stereo not drawn) | ? | 3708 | -12 | 9 | 0 | -15
CN(CCC#N)C(=O)CSc1nnc(-c2ccco2)n1N | -5 | 3861 | 51* | 8 | -1 | -2
COc1cc2cc(C(c3nnnn3C3CCCC3)N3CCc4ccccc43)c(=O)[nH]c2cc1OC (stereo not drawn) | 5 | 19430* | 28 | 3 | 6 | 0
O=C(NCC1CCCO1)c1cnc(Cl)c(Cl)c1 (stereo not drawn) | 14 | 3554 | -15 | 5 | 2 | 32*
SMILES | BoNT F protease | Autofluor counter | VHR inh abs | MazEF act | BoNT A protease | Anthrax LF prot
CCC(C)(C)C1CCc2[nH]nc(C(=O)NCC3CC3)c2C1 (stereo not drawn) | -8 | 3428 | nt | 0 | 0 | -1
O=C(NCc1ccc(F)cc1)N[C@@H](Cc1ccccc1)C(=O)O | 2 | 22456* | 2 | -12 | 2 | -1
COc1ccc(-c2cc(CNC(=O)CCl)on2)cc1 | -7 | ? | 33 | 10 | 0 | -3
COc1ccc(C23CC4CC(CC(C4)C2)C3)cc1C(=O)NCCN(C)C | -14 | 3450 | -11 | 23 | 0 | 3
O=C(O)CCC(=O)NC(c1ccccc1)c1ccccc1 | -6 | 3407 | 5 | -10 | -1 | 0
Cc1nc2nc(-c3ccc(Cl)cc3)[nH]n2c(=O)c1Cc1ccccc1 | 6 | 2407 | -18 | 7 | 0 | 4
CCCCNc1c2c(nc3c(-c4ccccc4)c(C)nn13)CCC2 | 2 | 20079* | -12 | -15 | 2 | -7
Cc1cc(C)n(-c2nc3ccccc3nc2NCCc2ccccc2)n1 | 6 | 5044 | 25 | -16 | 10 | 7
COc1ccc(-c2ccc(-c3noc(C)n3)c(OC)n2)cc1 | -17 | 12232 | 22 | -11 | -1 | -2
O=C(O)CC1S/C(=N/N=C/c2ccccn2)NC1=O (stereo not drawn) | -3 | 3958 | -5 | -16 | 0 | -4
Cc1oc2c(C)c(O)ccc2c(=O)c1N1C(=O)c2ccccc2C1=O | -3 | 2491 | -7 | 6 | -1 | 2
CCN1C(=O)C(CC(=O)Nc2ccc(OC)cc2)N(Cc2cccs2)C1=S (stereo not drawn) | -4 | 16912* | -4 | 7 | ? | -2
Cc1nnc(SCC(=O)Nc2nc(C(C)(C)C)cs2)s1 | -3 | 21050* | 8 | 0 | ? | 1
COc1cccc(NC(=O)Nc2cc(C)ccc2OC)c1 | -2 | 2413 | 3 | -10 | 0 | -1
Cc1oc2c(c1C(=O)Nc1ccc(C(=O)O)cc1)CCCC2 | 1 | 17117* | -2 | 3 | -1 | -2
COc1ccc(S(=O)(=O)N(C)C[C@H]2OCc3cn(nn3)CCCC(=O)N([C@H](C)CO)C[C@@H]2C)cc1 | 3 | 2932 | nt | 2 | 0 | -3
Nc1cc2nsnc2cc1Br | -4 | 3234 | 52* | -4 | 2 | 5
O=C(NC1CCCC1)C1c2ccccc2C(=O)N1C1CCCCC1 (stereo not drawn) | 1 | 19915* | 0 | 5 | 2 | 0
CCCn1c(-c2cccs2)nc2ccccc21 | 10 | 3224 | 3 | -2 | 1 | 1
O=C(CN1CCC(n2nnc3cc(F)ccc32)CC1)N1CCc2ccccc2C1 | -4 | 8069 | 18 | -7 | 1 | 4
COC(=O)c1ccccc1NC(=O)Cn1cnc2c(cnn2-c2ccccc2)c1=O | -7 | 9725 | 16 | 63* | 0 | 0
Cc1c(Cl)cccc1NC(=O)CC(Cc1ccccc1)C(=O)O (stereo not drawn) | 32 | 3577 | 2 | -20 | -2 | -3
Clc1nnc(N/N=C/c2ccccc2)c2ccccc12 | -3 | 16810* | 17 | 6 | -3 | -5
Cc1nc2scc(-c3ccccc3)c2c(=O)n1N | -5 | 3463 | 7 | 5 | 0 | 1
